Assays:
[1] = system: Human papillomavirus type 1a protein E7 (residues 44-93); test: HPV1a E7 fragment binders on microarrays, primary screen, biochemical, small-molecule microarray, residues 44-93, 635 nm fluorescence (AID 1108); settings: small-molecule microarray binding, fluorescence 635 nm; higher = more signal;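 further: E7 fragment applied at 1 µg/mL in TBST for 1 h at 4 C; score combines spot fluorescence with its signal to noise ratio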
[2] = modulators of HCV replicon luciferase signal, primary screen, HCV replication inhibitor project, Huh7 cells, luciferase reporter (AID 1109); settings: 48 h, higher = more signal;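 further: huh7 hepatoma cells harbouring a luciferase neomycin HCV replicon reporter; luciferase luminescence as measure of HCV replicon replication; test concentration not given here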
[3] = target: Left-right determination factor 2 (Homo sapiens) (UniProt O00292); test: LEFTY2 binders on small-molecule microarrays, primary screen, biochemical, small-molecule microarray, 635 nm fluorescence scan (AID 1110); settings: LEFTY2 binding, higher = more signal
[4] = target: Calmodulin-1 (Homo sapiens) (UniProt P0DP23); test: CALM1 binders on microarrays, EGTA buffer, profiling panel, biochemical, small-molecule microarray, Cy5-labelled CALM1 (AID 1111); settings: Cy5-CALM1 binding fluorescence, higher = more signal;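 further: labelled calmodulin applied in Tris saline Tween buffer holding calcium plus EGTA and DTT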
[5] = target: Calmodulin-1 (Homo sapiens) (UniProt P0DP23); test: calcium-bound CALM1 binders on microarrays, profiling panel, artefact control for SMM control-protein annotation, biochemical, small-molecule microarray, Cy5-labelled CALM1, plus calcium (AID 1112); settings: Cy5-CALM1 binding fluorescence, higher = more signal;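 further: score merges spot fluorescence with signal to noise from triplicate slides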
[6] = small-molecule microarray binders of probe aWnt5a, primary screen, biochemical, biotinylated probe, 635/667 nm fluorescence (AID 1113); settings: higher = more signal;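 further: score merges 667 nm fluorescence intensity with signal-to-noise per printed feature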
[7] = small-molecule microarray binders of probe aShh, primary screen, biochemical, biotinylated probe, 635/667 nm fluorescence (AID 1114); settings: higher = more signal;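 further: probe is biotin-labelled aShh protein from a stem cell growth factor screen; measures binding of labelled protein to compounds printed on the slide; score merges feature fluorescence at 667 nm with signal-to-noise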
[8] = small-molecule microarray binders of probe aNog, primary screen, biochemical, biotinylated probe, 635/667 nm fluorescence (AID 1115); settings: higher = more signal;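 further: probe is biotinylated aNog protein used at 0.15 µg/mL for 1 h at 4 C; z-score combines 667 nm fluorescence of each spot with its signal to noise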
[9] = target: Torsin-1A-interacting protein 1 (Homo sapiens) (UniProt Q5JTV8); test: LAP1 binders from COS7 cell lysate, primary screen, small-molecule microarray, 635/667 nm fluorescence (AID 1116); settings: COS7-hLAP1 lysate binding, 635 nm fluorescence, higher = more signal
[10] = target: Alpha-bungarotoxin (Bungarus multicinctus) (UniProt P60615); test: alpha-bungarotoxin binders on microarray, profiling panel, artefact control for SMM control protein annotation, biochemical, small-molecule microarray, Alexa647 label, 635/667 nm fluorescence (AID 1117); settings: alpha-BTX-A647 binding fluorescence, higher = more signal
Sequence of Alpha-bungarotoxin (Bungarus multicinctus) (P60615 whole entry, looked up): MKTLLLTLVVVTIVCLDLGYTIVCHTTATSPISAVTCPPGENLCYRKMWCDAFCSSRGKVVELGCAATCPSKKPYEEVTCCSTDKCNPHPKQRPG

Sequence of Torsin-1A-interacting protein 1 (Homo sapiens) (Q5JTV8 whole entry, looked up): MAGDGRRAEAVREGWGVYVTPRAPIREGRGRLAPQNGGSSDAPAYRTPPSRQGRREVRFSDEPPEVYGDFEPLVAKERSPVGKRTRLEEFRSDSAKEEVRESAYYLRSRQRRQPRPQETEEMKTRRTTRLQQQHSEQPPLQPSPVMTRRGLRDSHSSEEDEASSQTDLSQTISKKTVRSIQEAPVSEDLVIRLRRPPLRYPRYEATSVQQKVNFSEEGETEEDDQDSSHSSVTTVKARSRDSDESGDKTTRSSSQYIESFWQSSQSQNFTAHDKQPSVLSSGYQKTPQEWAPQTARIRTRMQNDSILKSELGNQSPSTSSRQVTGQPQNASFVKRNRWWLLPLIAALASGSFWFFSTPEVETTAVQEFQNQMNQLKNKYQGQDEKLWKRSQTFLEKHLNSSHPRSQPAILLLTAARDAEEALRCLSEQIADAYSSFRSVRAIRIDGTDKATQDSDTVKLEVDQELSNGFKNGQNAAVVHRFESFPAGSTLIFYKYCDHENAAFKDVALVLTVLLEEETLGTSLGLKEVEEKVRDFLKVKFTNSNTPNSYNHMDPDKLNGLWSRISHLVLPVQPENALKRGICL
Sequence of Left-right determination factor 2 (Homo sapiens) (O00292 whole entry, looked up): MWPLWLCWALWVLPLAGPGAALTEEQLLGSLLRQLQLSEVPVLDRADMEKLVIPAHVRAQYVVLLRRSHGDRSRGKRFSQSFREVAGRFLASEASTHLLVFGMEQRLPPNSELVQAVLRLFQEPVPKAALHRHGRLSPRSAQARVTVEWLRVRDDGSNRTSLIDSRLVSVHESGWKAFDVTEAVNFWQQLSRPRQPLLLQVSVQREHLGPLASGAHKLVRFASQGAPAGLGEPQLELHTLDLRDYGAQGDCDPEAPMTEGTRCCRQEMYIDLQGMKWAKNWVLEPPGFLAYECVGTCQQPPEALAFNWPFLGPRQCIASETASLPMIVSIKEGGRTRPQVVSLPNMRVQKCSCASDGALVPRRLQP

Compound	composite z-score [1]	z-score [2]	composite z-score [3]	composite z-score [4]	composite z-score [5]	composite z-score [6]	composite z-score [7]	composite z-score [8]	composite z-score [9]	composite z-score [10]
C#CCNC(=O)[C@H](Cc1ccccc1)NC(=O)CCC(=O)O	-0.665	-0.25	-0.0677	-1.48	-0.834	-0.12	-0.214	-0.501	0.409	-0.368
C=C(C)C1C(=C)CN([C@H](CO)c2ccccc2)C1=O (stereo not given in full)	0.317	-0.25	-0.065	-0.911	-0.968	-0.0459	-0.154	-0.229	-0.486	-0.605
COc1cc2c(cc1OC)CN(C(=O)[C@H]1[C@@H]3C(=O)O[C@@H](c4ccccc4)[C@@H](c4ccccc4)N3[C@@H](c3ccc(O)cc3)[C@]13C(=O)Nc1ccc(C#CC4=CCCCC4)cc13)CC2	0.282	-1.67	1.07	1.61	0.0648	0.133	-0.0146	-0.315	0.885	1.67
CC(=O)NCCCC[C@@H]1NC(=O)[C@@H]2C[C@H](C(=O)NCCCCCCNC(=O)CS)[C@H](c3cccc(OCCO)c3)N2C1=O	0.517	-0.938	0.221	0.572	0.361	0.0004	-0.142	-0.196	0.16	0.505
CN1C(=O)C2C=CC(C(O)Cc3ccccc3)N(Nc3ccccc3)C2C1=O (stereo not given)	0.343	-0.12	-0.244	1.08	0.85	-0.0738	-0.153	0.338	0.439	0.428
COCCOC(=O)N1C(=O)[C@@]2(c3cc(C#CC4=CCCCC4)ccc31)[C@H](C(=O)Nc1nc3ccccc3s1)[C@H]1C(=O)O[C@H](c3ccccc3)[C@H](c3ccccc3)N1[C@@H]2c1ccccc1OCCO	1.42	-1.66	0.938	0.738	0.417	0.332	0.126	1.21	0.512	0.858
COc1cc2c(cc1O)C(C1CC1)N(Cc1cc3c(cc1Br)OCO3)CC2 (stereo not given)	0.0206	-3.51	-1.25	-0.515	-0.58	-0.124	-0.134	-0.33	-0.447	-0.745
CCN(CC)c1ccc(N2CC=CC34O[C@@H]5/C=C\CCCOC(=O)C5[C@H]3C(=O)N(CCO)[C@@H]4C2=O)cc1 (stereo not given in full)	-0.0422	-0.684	-0.85	-0.557	0.172	-0.113	-0.0769	-0.406	-0.233	-0.259
COc1ccc(C(O)C2C=CC3C(=O)N(c4ccccc4)C(=O)C3N2Nc2ccc(C(C)C)cc2)cc1OCc1ccccc1 (stereo not given)	0.473	-0.264	0.346	2.13	0.682	0.145	-0.0375	0.299	0.598	2.07
CCCCC(=C=CC[C@@H](O)c1ccccc1OCCO)CCO	-0.0803	-0.23	-0.855	0.184	0.23	-0.147	-0.366	-0.034	0.212	-0.0423
C=C(COC)/C(=C/C[C@H](OC(=O)c1ccncc1)c1ccc(OCCO)cc1)c1cnc2ccccc2c1	1.46	-1.63	1.07	0.447	-0.669	0.0328	0.171	-0.456	0.78	2.8
O=C(NCc1ccc(F)cc1)[C@H]1C[C@H]2C(=O)N[C@@H](Cc3ccccc3)C(=O)N2[C@H]1c1ccc(O)cc1	0.335	-0.522	-0.469	0.0755	0.531	-0.148	-0.244	-0.235	0.33	-0.051
[N-]=[N+]=Nc1ccccc1C[C@]1(C(=O)NCC(O)CO)N=C(c2ccc(OCCCO)cc2)O[C@H]1c1ccccc1N=[N+]=[N-] (stereo not given in full)	0.577	-1.74	-0.588	0.771	0.839	-0.0285	0.232	-0.0592	0.407	0.15
CC(=O)NCCCC[C@@H]1NC(=O)[C@@H]2C[C@H](C(=O)NCCCCN(C)C)[C@H](c3cccc(OCCO)c3)N2C1=O	-0.426	0.471	-0.419	0.017	0.0573	-0.0944	0.0048	-0.0474	-1.4	0.473
CC(CO)N1C(=O)[C@@H]2C3C(=O)OCCC/C=C\[C@H]3OC23C=CCN(c2ccc4ccccc4c2)C(=O)[C@@H]13 (stereo not given in full)	-0.711	0.793	-1.22	0.0827	-0.0356	-0.127	-0.273	-0.0675	1.19	0.169
C=C(COC)/C(=C/C[C@@H](OC(C)=O)c1ccc(OCCO)cc1)c1cc(C(=O)OC)ccc1OC	1.35	-1.51	0.417	-0.107	-0.878	0.0618	0.23	-0.354	0.864	0.472

Compound	composite z-score [1]	z-score [2]	composite z-score [3]	composite z-score [4]	composite z-score [5]	composite z-score [6]	composite z-score [7]	composite z-score [8]	composite z-score [9]	composite z-score [10]
[N-]=[N+]=NCc1ccccc1[C@@H]1OC(c2ccc(OCCCO)cc2)=N[C@]1(CCS(=O)(=O)c1ccccc1)C(=O)NCCN1CCOCC1	1.5	-0.351	0.623	1.65	-0.173	0.132	0.323	1.17	2.04	1.95
COC(=O)[C@@]1(Cc2ccc(OC)cc2)[C@H]2c3cc(C(=O)N(C)C)n(CCN4CNCC4=O)c3C[C@H]2CN1C(=O)c1ccccc1	-0.662	-0.422	0.149	0.866	0.701	0.164	-0.0793	-0.505	0.528	-0.124
O=C1NCC(=O)N2[C@@H]1C[C@@H](C(=O)O)[C@H]2c1cccc(OCCO)c1	1.57	0.19	1.68	2.17	1.1	1.38	3.13	3.62	4.92	2.04
O=C1C2C=CC(C(O)C3CCCCC3)N(Nc3ccc([N+](=O)[O-])cc3)C2C(=O)N1c1ccccc1 (stereo not given)	1.37	-0.057	-1.4	1.16	0.164	-0.0944	-0.0035	0.283	0.721	1.96
COc1ccc([Si](C)(C)[C@H]2[C@H](CCO)O[C@@]3(C(=O)N(C)c4c(Br)cc(C)cc43)[C@@H]2C)cc1	-0.122	-5.23	0.304	0.388	0.204	-0.0944	-0.138	0.474	0.269	0.541
CC(C)c1ccc(NN2C(C(O)c3cc(C(F)(F)F)cc(C(F)(F)F)c3)C=CC3C(=O)N(c4ccccc4)C(=O)C32)cc1 (stereo not given)	1.35	-0.748	-0.931	1.55	0.647	-0.0704	0.37	0.897	0.831	0.817
CCOC(=O)C[C@H]1[C@H](OC(=O)Cc2ccc3c(c2)OCO3)[C@@H](NC(=O)c2ccc3ccccc3c2)c2cc(OCCCO)ccc2N1C(=O)c1ccccc1	0.967	-1.57	0.348	0.119	-0.447	-0.147	-0.2	-0.417	0.656	0.943
COC(=O)C(CC#Cc1ccc2c(c1)[C@]1(C(=O)N2)[C@H](c2ccc(O)cc2)N2[C@H](c3ccccc3)[C@H](c3ccccc3)OC(=O)[C@H]2[C@@H]1C(=O)Nc1nc2ccccc2s1)C(=O)OC	1.39	-0.322	0.651	1.26	0.213	0.0998	0.191	0.535	1.63	1.62
CCOC(=O)C[C@H]1[C@H](OC(=O)c2cc3ccccc3oc2=O)[C@@H](NC(=O)Cc2ccc(OC)cc2)c2cc(OCCCO)ccc2N1C(=O)c1ccccc1	0.856	-0.273	0.427	-0.13	-0.342	-0.139	0.299	1.75	0.559	0.258
C=CCOC(=O)[C@H]1[C@@H]2C(=O)O[C@@H](c3ccccc3)[C@@H](c3ccccc3)N2[C@@H](c2ccc(OCCOC(=O)[C@@H]3C[C@@H]4C(=O)N[C@@H](CCCC[N+](C)(C)C)C(=O)N4[C@@H]3c3ccc(O)cc3)cc2)[C@]12C(=O)Nc1ccccc12	1.26	-1.11	0.498	-0.0632	-0.499	-0.0398	0.123	-0.13	0.425	0.428
CC(C)C(CO)N1C(=O)[C@@H]2[C@H]3C(=O)OCC=C[C@H]3OC23C=CCN(C(C)C)C(=O)[C@@H]13 (stereo not given in full)	-0.432	1.07	-0.0108	-0.531	-1.11	-0.2	-0.223	-0.0926	-0.262	-0.557
COCCOC(=O)N1C(=O)[C@@]2(c3cc(C#CC4(O)CCCCCC4)ccc31)[C@H](c1ccc(O)cc1)N1[C@H](c3ccccc3)[C@H](c3ccccc3)OC(=O)[C@H]1[C@@H]2C(=O)Nc1nc2ccccc2s1	1.36	-0.768	0.463	2.01	0.516	0.0932	-0.131	3.16	1.35	2.21
O=C1C2C=CC(C(O)C(c3ccccc3)c3ccccc3)N(n3cnnc3)C2C(=O)N1Cc1ccccc1 (stereo not given)	1.24	-0.832	-0.164	0.836	-0.34	0.07	0.184	0.976	1.57	0.652
O=C1[C@H]2C=C(Br)[C@H](C[C@@H]2c2ccccc2)[C@@]12CO2	0.235	-3.33	1.02	-0.428	-0.441	-0.152	-0.414	-0.461	0.0974	0.0148
COC(=O)[C@@]1(Cc2ccccc2)[C@H]2c3cc(C(=O)N4CCCC4)n(Cc4cccc5ccccc45)c3C[C@H]2CN1C(=O)c1ccccc1	0.696	-1.55	-0.188	1.51	1.42	0.816	1.96	0.714	0.434	0.645
